This is a sample that favours compounds with a hit; in the whole collection about 11% have one here.
HTT cytoprotect – cytoprotection in Huntington HTT-Q103 PC12 cell model; 230,000 tested, 0.14% active; Potency, µM (series often up to 56.4 µM), for inactives: cytoprotection (ATP increase), most hits filed as activators; PC12 HTT-Q103 induced, cytoprotection, ATP luminescence, 40 h; further: potency means the concentration at half of the fitted maximal effect; % of control where 0% means no effect; nearly all actives have a fitted effect of over 45% in size
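Quantitative HTS on tebufenozide-induced (100 nM) PC12 cells expressing HTTQ103 exon 1–GFP; compounds tested as a concentration series; survival measured via cellular ATP.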
PNC inhibitor – blocks assembly of the perinucleolar compartment; PC3M PTB-GFP, PNC prevalence imaging, 16 h; stronger effect = lower value; 140,000 tested, 3.1% active; activity change (PNC), negative = inhibition, % at 10 µM;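 active means readout at or below -70, meaning at least 70% loss of cells showing the perinucleolar compartment, a nuclear body marking cancer cells; inconclusive means readout between -30 and a set limit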;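 further: plate controls were DMSO wells for no effect and camptothecin positive control wells for full effect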
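Read-out is percentage of cells bearing a perinucleolar compartment, from automated 20x imaging of fixed, Hoechst-stained PC3M PTB-GFP cells. Cells were seeded 4 h, then exposed 16 h to compound (23 nl of library stock) in duplicate plates.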
ALDH1A1 block – inhibitors of human aldehyde dehydrogenase 1A1; P00352; Purified ALDH1A1, NADH fluorescence, propionaldehyde substrate; Potency, µM (titrated, usually from 75.3 µM), without a hit: top-dose activity, negative = inhibition, most hits filed as inhibitors; 220,000 tested, 7.3% active; active means well fitted inhibition curve with a large enough effect, not every such curve was filed as active; inconclusive means small, poorly fitted or top-dose-only effect, or another doubt; inactive means no such curve, though single readings can be large or run the other way;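 further: potency means the concentration at half of the fitted maximal effect; plate controls were no enzyme wells and a reference inhibitor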
Target sequence (P00352 whole entry, looked up): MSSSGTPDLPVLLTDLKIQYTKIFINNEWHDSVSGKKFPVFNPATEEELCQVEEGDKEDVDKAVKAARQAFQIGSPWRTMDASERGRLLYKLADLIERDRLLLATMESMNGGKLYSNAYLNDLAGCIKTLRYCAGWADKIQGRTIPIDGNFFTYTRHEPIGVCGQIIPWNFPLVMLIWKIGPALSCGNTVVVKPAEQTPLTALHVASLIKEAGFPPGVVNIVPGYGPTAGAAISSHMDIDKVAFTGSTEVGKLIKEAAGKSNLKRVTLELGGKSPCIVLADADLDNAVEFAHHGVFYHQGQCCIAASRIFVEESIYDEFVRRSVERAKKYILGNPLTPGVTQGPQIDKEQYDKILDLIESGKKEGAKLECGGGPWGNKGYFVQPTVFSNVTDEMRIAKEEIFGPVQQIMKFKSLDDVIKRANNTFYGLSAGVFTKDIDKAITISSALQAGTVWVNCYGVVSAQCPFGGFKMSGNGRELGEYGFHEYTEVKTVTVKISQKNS
HTT aggregate – inhibitors of mutant huntingtin aggregate formation in PC12 cells. 220,000 tested, 1.1% active. Potency, µM (doses to about 46.1 µM), for the others: at the highest dose activity change, negative = inhibition, actives largely listed as inhibitors. AID 1688. PC12 HttQ103-GFP aggregates, Acumen cytometry, 40 h; further: potency means the concentration at half of the fitted maximal effect; on the % scale 0 is the no-effect control and ±100 the full control effect; nearly all actives have a fitted effect of over 60% in size
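Ecdysone-promoter PC12 model expressing HTT exon 1 Q103 fused to GFP, induced by tebufenozide at 100 nM final. Compounds titrated; aggregates sized 1–25 µm scored on a 488 nm laser cytometer.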
HPGD inh – inhibitors of human 15-hydroxyprostaglandin dehydrogenase (HPGD) | AID 894 | Potency, µM, inactives show top-dose activity change, negative = inhibition, usual class: inhibitors | 150,000 tested, 4.3% active | purified HPGD, NADH fluorescence kinetic, PGE2 substrate | P15428; active means well fitted inhibition curve with a large enough effect, not every such curve was filed as active; inconclusive means small, poorly fitted or top-dose-only effect, or another doubt; inactive means no such curve, though single readings can be large or run the other way; further: potency means the concentration at half of the fitted maximal effect; on the % scale 0 is the no-effect control and ±100 the full control effect
Target sequence (P15428 whole entry, looked up): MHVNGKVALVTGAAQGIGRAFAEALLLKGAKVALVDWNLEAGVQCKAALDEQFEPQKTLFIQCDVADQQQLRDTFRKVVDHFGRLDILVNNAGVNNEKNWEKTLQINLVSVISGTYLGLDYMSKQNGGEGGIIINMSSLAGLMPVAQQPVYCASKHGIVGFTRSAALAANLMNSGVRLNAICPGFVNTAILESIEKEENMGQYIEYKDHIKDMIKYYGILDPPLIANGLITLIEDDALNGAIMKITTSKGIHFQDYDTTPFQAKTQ
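NADH formation kinetics: reaction with 30 uM PGE2 and 1 mM NAD+ (final), 20 nM enzyme, Tris-HCl pH 8 with Tween 20, after 15 min compound preincubation at room temperature. Fluorescence change, last versus first of five reads.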
CBFb RUNX1 block – inhibitors of human CBF-beta and RUNX1 interaction. Potency, µM (series often up to 59.8 µM), for inactives: top-dose activity, negative = inhibition, actives largely listed as inhibitors. 230,000 tested, under 10 active. Q01196+Q13951. AID 1477. AlphaScreen CBFb-His/RUNX1-biotin binding, biochemical; further: % of control where 0% means no effect
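His-tagged CBF-beta and biotinylated RUNX1 (30 nM each) were premixed 20 min at room temperature, exposed to compound for 15 min, then given nickel-chelate and streptavidin AlphaScreen beads (50 ng each). After 90 min, AlphaScreen signal was read.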
An asterisk follows results filed as active; ? = inconclusive; / = not tested or not shown; [ ] = remark or other dose. Unless noted, the call rests on the fitted dose curve; in most records, active means well fitted curve in the direction sought with a large enough effect; inconclusive means small, poorly fitted or top-dose-only effect, or another doubt; inactive means no such curve, though single readings can be large; an effect the other way counts as inactive or inconclusive.

SMILES	HTT cytoprotect	PNC inhibitor	ALDH1A1 block	HTT aggregate	HPGD inh	CBFb RUNX1 block
CCCn1c(-c2ccc(F)cc2)nc2c(N3CCCN(Cc4ccccc4)CC3)nc(C)nc21	-32%	/	?	/	?	-2%
CCOc1cc2[nH]c(=S)n(CC3CCCO3)c(=O)c2cc1OCC (stereo not drawn)	-15%[0.074 µM]	-1	2.5µM*	1%	-10%	1%
O=C(CSc1nc2ccccc2[nH]1)N1CCN(c2ccc(F)cc2)CC1	9%	33	25µM*	9%	-11%	0%
Cc1ccccc1/C=N/N1CCN(c2ccccc2)CC1	-12%[10 µM]	-22	4%	-17%	-9%	7%
COc1ccc2[nH]cc(CCNc3cc(-c4c(C)noc4C)ncn3)c2c1	-45%	/	?	/	/	/
O=C(Nc1ccccc1Br)C1CC(=O)N(c2ccc3c4c(cccc24)CC3)C1 (stereo not drawn)	6%[10 µM]	47	20µM*	6%	-15%	17%
CCN(CC)CCC(=O)c1ccc(F)cc1	-3%[10 µM]	/	1.1µM*	-9%[9.22 µM]	/	-3%
CCN(CC)C(=O)c1sc(N)c(C(=O)OC(C)C)c1C	19%[10 µM]	21	?	10%	20µM*	0%
O=C(Nc1ccccc1C(=O)O)c1ccc(Br)o1	-20%	-17	4µM*	1%	?	3%
COc1ccc(NCc2nnc(SCC(=O)Nc3ccccc3OC)o2)cc1	16%	-105*	?	18%	-5%	-8%
O=C(N=Nc1c(O)n(Cc2ccccc2)c2ccccc12)c1ccc(O)cc1	0%[10 µM]	29	13µM*	-25%	-6%	-3%
COC(=O)c1cccc(Oc2nc3c(c(=O)n(C)c(=O)n3C)n2C(C)C)c1	-12%	-97*	0%	21%	-7%	2%
COc1cc(CNCc2ccncc2)cc(Br)c1OCc1ccccc1F	-48%	-5	-3%	?	-1%	1%
Cc1ccc(C(C(=O)NC2CCCCC2)N(Cc2ccccc2)C(=O)Cc2c[nH]c3ccccc23)o1 (stereo not drawn)	17%[10 µM]	40	?	20µM*	-16%	-18%
Cc1cc(C(=O)NCCC2=CCCCC2)c(C)o1	-16%	-81*	11µM*	?	?	6%
Cn1c(-c2ccccc2)c(C(=O)CCl)c2ccccc21	-141%	/	4µM*	?	/	-7%
O=C(COC(=O)c1ccc2ncsc2c1)Nc1ncc(Cl)cc1Cl	20%[10 µM]	-95*	-10%	1%	-8%	-20%
Cc1c(Br)ccc(NC(=O)CCN2C(=O)C3C4CCC(C4)C3C2=O)c1C (stereo not drawn)	-10%	23	32µM*	14%	3%	3%
CCOC(=O)N1CCN(C(=O)Cc2ccc(Cl)cc2)CC1	2%	?	-5%	1%	/	4%
CCCNC(=O)OC[C@H]1O[C@@H](CCO/N=C\[C@@H](NS(=O)(=O)c2ccc(C)cc2)[C@H](C)/C=C\CC(=O)OC)C=C[C@@H]1Oc1ccc(OC)cc1	0%[10 µM]	/	?	/	/	3%[13.1 µM]
COc1ccc(CCNC(=O)CN2CCN(c3ccccc3Cl)CC2)cc1	0%	?	3.2µM*	-11%	-2%	1%
[Cu].[NH-][C@H](CC(=O)O)C(=O)O.[NH-][C@H](CC(=O)O)C(=O)O	1%[10 µM]	/	1%[13.5 µM]	/	-7%	/
O=C(CN1CCN(c2ccccc2O)CC1)Nc1ccc([N+](=O)[O-])cc1Br	-13%	/	?	-24%	/	-2%
CC1=NNC(=O)C1C(c1ccccc1)C1C(=O)NN=C1C (stereo not drawn)	-1%[10 µM]	/	32µM*	5%	/	-8%
NCCC[C@@H](CC(=O)N[C@@H]1CCNC[C@H]1C(=O)N[C@H](CC(=O)N[C@@H](CCC(=O)O)CC(=O)O)Cc1ccccc1)NC(=O)C[C@H](Cc1ccccc1)NC(=O)[C@@H]1CNCC[C@H]1N	3%[1.9 µM]	/	5%	/	-6%	16%
SMILES	HTT cytoprotect	PNC inhibitor	ALDH1A1 block	HTT aggregate	HPGD inh	CBFb RUNX1 block
N#CCCn1c(=O)c(-c2ccc(F)cc2)nc2cnc(N3CCNCC3)nc21	-21%	/	?	/	/	/
CCOC(=O)C1CCN(c2c(N3CCN(c4ccccc4OC)CC3)c(=O)c2=O)CC1	21%[10 µM]	-82*	1%	17%	?	7%
COc1ccc(CCNC(=S)Nc2ccc(OC)cc2)cc1	18%[10 µM]	-14	?	-33%	-24%	1%
O=C(NCc1ccccc1)c1ccc2c(c1)OCCO2	-5%	0	9%	-5%	?	-1%
COC(=O)c1ccc(SCC(=O)NC2CCCC2)c([N+](=O)[O-])c1	24%[10 µM]	52	1%	1%	35µM*	5%
CC(=O)COC(=O)CCc1nc2ccccc2[nH]c1=O	-3%	57	-3%	19%	?	-9%
COc1ccc(-c2ccc(-c3cc(=O)oc4cc(OC)c(OC)c(OC)c34)cc2)cc1	-20%	/	-3%	/	1%	7%
O=C(CSc1nnc(CNc2ccc(F)cc2)o1)N1c2ccccc2Sc2ccccc21	-12%	65	3%	?	-6%	-15%
COc1c(O)cc2oc(-c3ccc(O)cc3)cc(=O)c2c1O	-46%[10 µM]	/	/	-1%[9.22 µM]	/	7%
O=C(O)[C@@H]1[C@@H]2C[C@@H]3[C@@H](OC(=O)[C@@H]31)[C@H]2Br	-19%[10 µM]	/	8%[13.5 µM]	/	3%	/
CCC(O)OC(O)CC (stereo not drawn)	-2%	/	7%	/	-3%	2%[21.7 µM]

Assay outcomes: PubChem, National Center for Advancing Translational Sciences (NCATS)
